Test results as given in PubChem BioAssay AID493168 (National Center for Advancing Translational Sciences (NCATS), 2011).
Records with an inconclusive call do not appear. Calls come from the whole dose curve; as a rule, active = well fitted inhibition curve with a large enough effect; inconclusive = small, poorly fitted or top-dose-only effect, or effect the other way; inactive = flat fitted curve, though single readings scatter.

Each compound was assayed against Ubiquitin carboxyl-terminal hydrolase 2 (Homo sapiens) (UniProt O75604) (assay: Confirmation Assay for Inhibitors of Ubiquitin-specific Protease USP2a Using CHOP2 as the Reporter). Conditions: USP2 core, Ub-CHOP2 coupled reporter fluorescence; series mostly up to 38.3 µM; activity change, negative = inhibition: at the top concentration.
Outline: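 Ub-CHOP2 cleavage coupled to reporter activation was read by fluorescence after 60 min at RT, with 25 nM final Ub-CHOP2 and substrate. Enzyme (10 nM final USP2 core) first sat 30 min with compound; data were normalized to NEM and fitted to concentration-response curves.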
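Note: plate controls were DMSO wells for no effect and full inhibition by NEM control for full effect; nearly all actives have a fitted effect of over 55% in size.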

Sequence of Ubiquitin carboxyl-terminal hydrolase 2 (Homo sapiens) (O75604 whole entry, looked up): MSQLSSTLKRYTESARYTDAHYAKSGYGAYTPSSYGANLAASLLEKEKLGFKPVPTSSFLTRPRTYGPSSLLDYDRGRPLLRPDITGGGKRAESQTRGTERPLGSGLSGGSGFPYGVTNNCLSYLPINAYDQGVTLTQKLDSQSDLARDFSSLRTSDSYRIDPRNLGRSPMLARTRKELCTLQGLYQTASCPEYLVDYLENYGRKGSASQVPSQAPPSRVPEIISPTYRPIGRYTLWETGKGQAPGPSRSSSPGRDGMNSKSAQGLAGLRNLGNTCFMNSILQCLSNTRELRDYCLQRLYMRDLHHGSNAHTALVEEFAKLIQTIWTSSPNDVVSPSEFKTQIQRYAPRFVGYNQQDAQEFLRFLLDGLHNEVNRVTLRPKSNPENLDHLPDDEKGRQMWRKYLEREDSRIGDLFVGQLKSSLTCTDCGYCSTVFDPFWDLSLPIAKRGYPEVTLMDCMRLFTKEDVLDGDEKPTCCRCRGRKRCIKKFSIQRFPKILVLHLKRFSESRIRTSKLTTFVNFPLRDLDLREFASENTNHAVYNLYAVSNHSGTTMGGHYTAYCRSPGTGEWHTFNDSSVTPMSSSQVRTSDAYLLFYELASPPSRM

Activity change, negative = inhibition, inactive:
O=C(CN1CCC(O)CC1)N1c2ccccc2C=Cc2ccccc21 -6.07%
Cc1ccccc1NC(=O)CSc1nnc(-c2ccco2)c(-c2ccco2)n1 -11.5%
Cc1ccc(C)n1NC(=O)c1ccccc1O -3.08%
CCOC(=O)N1CCN(C(=O)CN(c2cccc(C)c2)S(=O)(=O)c2ccccc2)CC1 -1.01%
CC1CCCCN1CCNC(=O)c1cnn2ccccc12 (stereo not given) 0.354%
